# Measurements reported in the supplement of paper PMC9135407.
# Where a name gives a salt, the structure may show the parent alone. Unmarked numbers belong to inactive results.
# Test system: primary human hepatic stellate cells (donor 1)
# Test: COL1A1 mRNA fold change vs DMSO (normalised to PSMB2); higher = more COL1A1 expression, active = hit call of the paper
# Settings: 48 h
# Description: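 Secondary qRT-PCR screen in primary human HSCs (donor 1), 384-well plates, with compounds dispensed in quadruplicate and incubated for 48 h. Cells-to-CT lysates were used for multiplexed TaqMan qPCR of ACTA2 or COL1A1 with PSMB2 as reference. Fold changes versus DMSO come from a linear model (Ct_gene ~ Ct_PSMB2 + plate + chemical). A hit is defined as COL1A1 and ACTA2 FC <0.5 (FDR <0.05) with PSMB2 between 0.2 and 2.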
row,SMILES,COL1A1 mRNA fold change
1,CCN1CCN(C(=O)Cc2ccc(Nc3ncc(F)c(Nc4ccc(C(=O)Nc5ccccc5Cl)cc4)n3)cc2)CC1 [Aurora A Inhibitor I] (33.3333 µM),0.0414
2,O=c1[nH]c2ccccc2n1C1CCN(CCCC(c2ccc(F)cc2)c2ccc(F)cc2)CC1 [Pimozide] (33.3333 µM),0.027
3,CC(C(=O)OC1CC2CCC(C1)N2C)c1ccc(Br)cc1 (configuration not stated) [PG-9 maleate] (33.3333 µM),0.598
4,C[C@@H]1O[C@@H](O[C@H]2C[C@@H](O)[C@]3(CO)[C@H]4[C@H](O)C[C@]5(C)[C@@H](C6=CC(=O)OC6)CC[C@]5(O)[C@@H]4CC[C@]3(O)C2)[C@H](O)[C@H](O)[C@H]1O [Ouabain] (33.3333 µM),0.0962 (active)
5,CC1=C(O)C(=O)C=C2C1=CC=C1[C@@]2(C)CC[C@@]2(C)[C@@H]3C[C@](C)(C(=O)O)CC[C@]3(C)CC[C@]12C [Celastrol] (3.33333 µM),1.09
6,O=C1C2CCN(CC2)C1(CO)CO (90 µM),1.07
7,O=[N+]([O-])/C=C/c1ccc2c(c1)OCO2 (3.7 µM),0.638
8,CCN(CC)CCO[C@H]1CC[C@@]2(C)C(=CC[C@@H]3[C@@H]2CC[C@]2(C)C(=O)CC[C@@H]32)C1 (33.3333 µM),0.921
9,"CN(C(=O)Cc1ccc(Cl)c(Cl)c1)[C@H](CN1CCCC1)c1ccccc1 [ICI-199,441 hydrochloride] (33.3333 µM)",0.743
10,CCCCCCCCCCCCCC(=O)O[C@@H]1[C@@H](C)[C@@]2(O)[C@@H](C=C(CO)C[C@]3(O)C(=O)C(C)=C[C@@H]23)[C@@H]2C(C)(C)[C@]12OC(C)=O [Phorbol 12-myristate 13-acetate] (27.0333 µM),0.71
11,CC1=NCCc2c1[nH]c1cc(O)ccc21 [Harmalol hydrochloride dihydrate] (24.4333 µM),1.24
12,CC[C@H]1CN2CCc3cc(OC)c(OC)cc3[C@@H]2C[C@@H]1C[C@H]1NCCc2cc(OC)c(OC)cc21 [Emetine] (12.0333 µM),0.216 (active)
13,CC1=C(CC/C(C)=C/CCC2=CC[C@H](C3=CC(=O)O[C@H]3O)O[C@H]2O)C(C)(C)CCC1 [Manoalide] (40 µM),0.236 (active)
14,CN1[C@@H]2CC[C@H]1C[C@@H](OC(c1ccc(F)cc1)c1ccc(F)cc1)C2 [3 α-Bis-(4-fluorophenyl) methoxytropane hydrochloride] (33.3333 µM),1.54
15,Fc1cc(F)c2c(c1)[C@H]1C=CC[C@H]1C(c1cccnc1)N2 (some centres not stated) [Golgicide A] (33.3333 µM),0.111 (active)
16,COc1ccc2[nH]cc(C3=CCNCC3)c2c1 (33.3333 µM),2.45
17,CO[C@H]1CC[C@@H](O[C@H]2C[C@H]([C@]3(C)CC[C@]4(C[C@H](O)[C@@H](C)[C@@H]([C@@H](C)/C=C(\C)C(=O)[C@H](C)C[C@H](C)C(=O)O)O4)O3)O[C@]3(O[C@@H]([C@H]4O[C@@](O)(CO)[C@H](C)C[C@@H]4C)C[C@@H]3C)[C@@H]2C)O[C@@H]1C [Nanchangmycin] (11.1 µM),0.223 (active)
18,C[C@H](N)Cn1ccc2cc(F)c(Cl)cc21 [Ro 60-0175 fumarate] (33.3333 µM),2.21
19,C[C@]12CC[C@H](O)C[C@H]1CC[C@@H]1[C@@H]2CC[C@]2(C)[C@@H](C3=CC(=O)OC3)CC[C@]12O [Digitoxigenin] (33.3333 µM),0.099 (active)
20,COc1ccc2c(c[n+](C)c3c4cc5c(cc4ccc23)OCO5)c1OC (6.66667 µM),0.204
21,CN[C@@H]1C[C@H]2O[C@@](C)([C@@H]1OC)n1c3ccccc3c3c4c(c5c6ccccc6n2c5c31)C(=O)NC4 [staurosporine] (35.6667 µM),0.11
22,O=C1/C(=C/c2ccccc2)C[C@@]2(O)[C@H]3Cc4ccc(O)c5c4[C@@]2(CCN3CC2CC2)[C@H]1O5 [BNTX maleate] (33.3333 µM),0.233
